Screens (PubChem BioAssay)
In the library only some 21% were active in any assay of this set; here they are far more common.
Pf growth 96h – P. falciparum growth inhibition at 96 hours; P. falciparum luciferase reporter growth, 96 h; Potency, µM (series often up to 28.7 µM), without a hit: at the top dose activity change, negative = inhibition, actives largely listed as inhibitors; 320,000 compounds, 6.9% hits; active = well fitted inhibition curve with a large enough effect; inconclusive = small, poorly fitted or top-dose-only effect, or another doubt; inactive = no such curve, though single readings can be large or run the other way; also: potency is read from the fitted curve at half-maximal effect; % is scaled to controls: 0 for no effect and ±100 for the full control effect
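Erythrocytes infected with luciferase-expressing P. falciparum were dispensed at 2% hematocrit and 0.05% parasitemia (final), then incubated with compounds 96 hours at 37 C in 5% CO2. Luminescence after detection reagent addition reported growth.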
Shiga inhibitor – inhibitors of Shiga toxin in Vero cells | Vero cells, Shiga toxin protein synthesis inhibition reporter | 290,000 compounds, 9.2% hits | inhibition, % at 38.7 µM; in the data active = inhibition mostly above about 28%, no sharp cut-off; inactive = mostly below about 43%; also: 0% is about no effect
Cycloheximide cs – counter-screen hit for Shiga toxin inhibitors, cycloheximide | cell reporter, cycloheximide protein synthesis inhibition counterscreen | max response, % | 300,000 compounds, 12% hits; in the data active = max response mostly above about 13%, no sharp cut-off; inactive = mostly below about 14%; also: read at 38.3 µM for the half of the compounds with a filed dose; 0% is about no effect
NS1 function inh – blocks influenza NS1 protein function | 270,000 compounds, 0.4% hits | Potency, µM (top dose mostly 46.1 µM), inactives show at the top dose activity, positive = more growth | AID 2326; also: potency is read from the fitted curve at half-maximal effect; actives are rising curves; nearly all actives have a fitted effect of over 50% in size
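Read-out: OD600 growth recovery of NS1-expressing budding yeast. Cells grown overnight at 30C in -URA glucose medium, washed, resuspended and diluted 1:100 in 2% galactose assay medium, pH 6.0. Same strain lacking NS1 served as positive control.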
Pf growth 48h – P. falciparum growth inhibition at 48 hours (one generation). P. falciparum luciferase growth in erythrocytes, 48 h. Potency, µM (series often up to 28.7 µM), without a hit: at the highest dose activity change, negative = inhibition, hits mostly inhibitors. 310,000 compounds, 5.9% hits. AID 504832; active = well fitted inhibition curve with a large enough effect; inconclusive = small, poorly fitted or top-dose-only effect, or another doubt; inactive = no such curve, though single readings can be large or run the other way; also: potency is read from the fitted curve at half-maximal effect; % is scaled to controls: 0 for no effect and ±100 for the full control effect
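Compounds are pin-transferred into medium, infected erythrocytes (2% hematocrit, 0.1% parasitemia final) are added, and plates sit one parasite generation at 37 C in 5% CO2. Detection reagent is then added and luminescence measured.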
SARS PLP yeast – SARS-CoV PLP inhibition in yeast; S. cerevisiae expressing SARS-CoV PLpro, growth rescue; Potency, µM (top dose mostly 32.9 µM), inactives show at the top dose activity, positive = growth rescue, usual class: activators; 330,000 compounds, 0.19% hits; AID 485353; also: potency is read from the fitted curve at half-maximal effect; 0% is about no effect; nearly all actives have a fitted effect of over 55% in size
An asterisk follows results filed as active; u = inconclusive; x = not tested or not shown; [ ] = remark or other dose. Unless noted, calls follow the shape of the full dose curve.

SMILES	Pf growth 96h	Shiga inhibitor	Cycloheximide cs	NS1 function inh	Pf growth 48h	SARS PLP yeast
Cn1c(C(C#N)C(=O)Cc2cccc3ccccc23)nc2ccccc21 (stereo not drawn)	-9.2%	-4.3	7.5	5.5%	0.0%	-2.2%
O=C(O)c1ccc2c(c1)OCCCO2	66.8%	-4.0	-2.7	-10.1%	2.7%	0.8%
CC(C)OC(=O)CSc1nnc(CNc2nc(-c3ccccc3)cs2)n1C	87.7%	8.0	12.0	-0.9%	2.33µM*	2.9%
Cc1oc2cc(Br)c(O)c(Br)c2c1-c1ccccc1	22.7%	59.4*	18.3*	-107.0%	-1.4%	-11.9%
N/C(CN1CCSCC1)=N\OCc1c(F)cccc1Cl	6.4%	48.9*	12.5	1.7%	-12.5%	1.0%
O=C1/C(=C/c2cccs2)SC(=S)N1CCC(=O)N1CCCCC1CCO (stereo not drawn)	11.7µM*	120.6*	38.5*	-19.3%	u	-4.4%
CC(=O)c1sc(Nc2cccc(C)c2)nc1C	40.6%	91.1*	46.1*	-13.4%	42.6%	-1.5%
CCN(C(=O)COC(=O)CNS(=O)(=O)c1ccccc1)c1ccccc1	27.4%	28.4	-0.6	x	-0.3%	7.5%
CC(=O)Nc1c(C(=O)c2ccccc2)oc2ccccc12	u	-10.8	-5.2	-10.6%	-18.7%	-0.1%
Cc1nnc(SCc2ccc(C(=O)Nc3cc(Cl)ccc3C)cc2)s1	u	36.0	12.5	-8.3%	38.5%	16.4%
CN(C)CCCNC(=O)/C(=C/c1ccc(-c2ccc([N+](=O)[O-])cc2)o1)NC(=O)c1ccccc1	u	19.9	-2.1	-6.9%	u	-0.8%
O=C(c1ccc(Cl)c(S(=O)(=O)N2CCOCC2)c1)N(Cc1ccco1)Cc1cccs1	2.62µM*	x	x	x	u	-2.7%
COc1ccccc1CNCc1ccc(OC)c(OC)c1OC	10.4µM*	8.3	-2.0	14.3%	-28.1%	-3.6%
COc1cccc(-c2c(-c3cc(OC)cc(OC)c3)n(C)c3ccc(-c4ccc5cc[nH]c5c4)cc23)c1	x	x	x	x	x	-0.4%
CCOc1ccc(C(NC(C)=O)c2ccc(OC)c(OC)c2)cc1 (stereo not drawn)	1.47µM*	-16.5	7.0	1.1%	-6.4%	10.5%
CC(C)NC(=O)c1noc2cc([N+](=O)[O-])ccc12	43.3%	103.8*	12.4*	-2.5%	43.4%	6.9%
CCCOc1ccc2nc(C)c(CCC)c(SC(=N)N)c2c1	6.57µM*	-3.5	1.2	0.2%	1.17µM*	0.2%
O=C1OCC(c2ccccc2)=C1c1ccc(S(=O)(=O)N2CCOCC2)s1	0.0%	-4.1	4.9	9.0%	u	-4.7%
CCOc1cc2[nH]c(=O)n(Cc3ccc(C(=O)NCCOC)cc3)c(=O)c2cc1OCC	u	-10.5	1.9	10.6%	u	9.5%
Cc1cccc2sc(NC(=O)c3ccc(OCC4CCCO4)cc3)nc12 (stereo not drawn)	-15.7%	100.4*	45.6*	2.3%	u	0.3%
COc1ccccc1OCc1ccc(C(=O)NC(C)(C)C)o1	92.5%	20.4	12.2*	-11.9%	17.6%	-6.1%
COc1cccc(/C=C2\SC(=S)N(CCCC(=O)N3CCCC3)C2=O)c1	4.15µM*	2.4	3.2	-19.5%	13.1µM*	0.0%
CC(C)CCNC(=O)COc1ccc2c(c1)C(=O)CC(C)(C)O2	x	87.1*	17.3*	1.1%	5.5%	1.4%
Cc1ccccc1-c1nc2cc(NC(=O)C3CC3)ccc2o1	-15.2%	108.9*	42.6*	-90.4%	81.1%	-18.3%
Cc1ccc(N(C(=O)CNC(=O)c2ccco2)C(C(=O)NC2CCCC2)c2cccnc2)cc1F (stereo not drawn)	-19.4%	-14.6	-1.5	-14.4%	13.1%	-0.3%
SMILES	Pf growth 96h	Shiga inhibitor	Cycloheximide cs	NS1 function inh	Pf growth 48h	SARS PLP yeast
O=C(CCc1ccc(S(=O)(=O)NCc2ccccc2)cc1)NCc1ccc2c(c1)OCO2	x	-17.0	1.7	-0.1%	-4.2%	5.7%
COc1ccc(-n2c(=O)/c(=C\c3cccs3)s/c2=C(/C#N)C(=O)N2CCN(C)CC2)cc1	20.1%	-12.4	9.3	17.5%	u	5.4%
O=C(COC(=O)c1ccc(O)cc1)Nc1ccc(S(=O)(=O)N2CCCC2)cc1	x	x	x	x	x	-0.2%
Cc1cc2c(c(C)nn2-c2ccccc2)c(=O)o1	30.4%	-8.2	-4.3	-6.1%	22.8%	1.0%
O=C(CSc1nnc([C@@H]2CCCN2)o1)c1ccc(Cl)cc1	123.9%	102.4*	21.9*	-3.5%	117.6%	-0.6%
CN(C)c1cccc(C(=O)Nc2cccc(F)c2)c1	-7.2%	68.1*	41.3*	-39.5%	-30.6%	-20.2%
CCOC(=O)c1sc(Nc2nc(C)cc(C)n2)nc1C	u	-2.7	2.2	-1.3%	u	-1.7%
Fc1cccc2sc(Nc3nnc(-c4ccco4)o3)nc12	-19.5%	171.1*	39.9*	-68.0%	-18.3%	-32.9%
Cc1cc(NC(=O)CSc2nc3c(C)cccc3cc2C#N)no1	7.4%	2.5	-2.0	-6.1%	1.5%	-3.6%
COc1cc(C=O)ccc1OCC(=O)N1CCCC1	9.28µM*	-6.1	-1.2	3.1%	2.9%	0.6%
O=C(Nc1cccc2ccccc12)OCc1cncs1	63.5%	32.1*	24.2*	-4.3%	36.7%	-2.7%
COc1ccc(NC(=O)NCc2ccccn2)cc1OC	2.9%[5.75 µM]	12.3	0.5	0.4%	-10.7%	3.9%
CCCC(=O)NCCc1cc(OC)c(OC)cc1Br	8.4%	3.6	-4.9	7.6%	4.7%	-0.7%
Cc1cccc2cc3c(N)c(C(=O)Nc4ccc(N5CCOCC5)cc4)sc3nc12	u	6.3	0.7	0.6%	u	-8.7%
O=C(N/N=C/c1cccc(OC(=O)c2ccccc2Cl)c1)c1cccnc1	57.6%	49.1*	25.3*	-21.8%	-2.1%	-7.9%
O=c1cc(CSc2ccc([N+](=O)[O-])cc2)nc2sccn12	u	68.2*	19.9	x	49.0%	-0.4%
Cc1ccc(S(=O)(=O)NCc2ccc(C(=O)N3CCN(c4ccccc4)CC3)cc2)cc1	-6.2%	-1.0	19.8	-10.5%	u	4.6%
CC1CCC2(CC1)NC(=O)N(CC(=O)NCc1ccc(F)cc1)C2=O (stereo not drawn)	u	x	x	x	-15.4%	6.2%
Cc1c(C2=CCN(S(=O)(=O)c3cccc(Cl)c3)CC2)c2ccccc2n1CC(=O)N1CCCC1	x	20.4	5.9	x	x	x
Cc1ccc2c(CN(C)Cc3cccc(F)c3)cc(=O)oc2c1C	2.7%	55.5	22.5*	-38.0%	-7.6%	-2.8%
Cc1ccccc1CN1CCNC(=O)C1CC(=O)NCCN1CCCCC1=O (stereo not drawn)	-27.2%	-5.5	0.5	9.2%	3.7%	-7.8%
Cc1ccc(NC(=O)C[n+]2ccn(C3=C([O-])c4ccccc4C3=O)c2)cc1	-3.6%	-4.6	12.2	-1.5%	33.4%	1.5%
COc1cc([N+](=O)[O-])ccc1Nc1nc(C)cc(C)n1	9.28µM*	-16.4	1.2	3.9%	15.1%	-1.6%
C#CCN(C(=O)CC1C(=O)NCCN1C/C=C/c1ccccc1)C1CCCCC1 (stereo not drawn)	4.65µM*	-6.8	1.6	-4.0%	-2.7%	0.3%
COc1ccc2cc(C(=O)N3CCCC(Nc4ccc(F)cc4)C3)n(C)c2c1 (stereo not drawn)	5.86µM*	-18.4	-3.6	-5.3%	-4.1%	-0.1%
Cn1c(CCN2CCN(c3ccccc3)CC2)nc2cc(NC(=O)c3ccco3)ccc21	-7.5%	20.0	-0.8	-16.1%	x	0.3%
CCCc1c(C)nc2ccc(OC)cc2c1SCCC(=O)O	11.7µM*	-11.0	-4.2	-5.4%	10.2%	6.2%
